Experiment [1] in a line: qHTS assay to identify small molecule antagonists of the androgen receptor (AR) signaling pathway using the MDA cell line in the presence of 0.5 nM R1881 - cell viability counter screen (AID 1259242). Also: nearly all actives have a fitted effect of over 45% in size. The gist of the method:
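MDA-kb2 cells (MMTV-luciferase, AR/GR responsive) were treated with compounds plus 0.5 nM R1881 (final) for 16 hr at 37C, 0% CO2. Viability was then read in the same wells as live-cell protease fluorescence (CellTiter-Fluor, 30 min).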

Experiment [2] can be described thus: qHTS assay to identify small molecule phospholipidosis (PLD) inducers (AID 1259344; active = well fitted curve in the direction sought with a large enough effect; an effect the other way counts as inactive or inconclusive). In outline:
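Fluorescent phospholipid staining (LipidTOX Red) measured by automated microscopy in fixed HepG2 cells after 24 h treatment; nuclei counterstained with Hoechst 33342; amiodarone as reference inducer.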

A short description of experiment [3]: qHTS assay to identify small molecule HDAC inhibitors (AID 1259364). Also: nearly all actives have a fitted effect of over 45% in size. Also: potency is read from the fitted curve at half-maximal effect. The gist of the method: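 Wild-type HCT-116 cells, plated overnight at 37 C, exposed to compounds 2 hr at 37 C; luminogenic HDAC-Glo substrate then added 30 min at room temperature. Luminescence reports relative endogenous class I/II HDAC activity.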
A short description of experiment [4]: qHTS assay to identify small molecule HDAC inhibitors - cell viability counter screen (AID 1259365). Also: nearly all actives have a fitted effect of over 50% in size. Also: potency is read from the fitted curve at half-maximal effect. The gist of the method: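 Luminescence from CellTiter-Glo, developed 30min at room temperature, reports viability of wild-type HCT-116 cells treated 2hr with compounds at 37 C and 5% CO2 after overnight plating.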
The nature of experiment [5]: qHTS assay to identify small molecule agonists of the sonic hedgehog signaling (Shh) pathway (AID 1259368; calls by dose curve;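 also: NIH/3T3-derived 3T3Gli1-Luc cells carrying a stable Gli1-driven firefly luciferase reporter; series mostly up to about 92 µM; nearly all actives have a fitted effect of over 15% in size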). In outline: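 NIH/3T3-derived 3T3Gli1-Luc cells with stably integrated Gli1-driven firefly luciferase, 2,000 cells/well, compounds added after 4 hr. Incubated 24 hr at 37C, 5% CO2; luminescence read after 30 min with luciferase reagent at room temperature.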
The nature of experiment [6]: qHTS assay to identify small molecule antagonists of the sonic hedgehog signaling (Shh) pathway (AID 1259369; calls by dose curve; also: nearly all actives have a fitted effect of over 45% in size; also: potency is read from the fitted curve at half-maximal effect). In outline:
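NIH/3T3-derived Gli1-Luc reporter cells plated 4 h, dosed with compound, then stimulated with conditioned medium for 24 h at 37 C. Firefly luciferase luminescence read after 30 min with detection reagent at room temperature.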

For experiment [7], the target named is Estrogen receptor beta (Homo sapiens) (UniProt Q92731). Put plainly: qHTS assay to identify small molecule agonists of the estrogen receptor beta (ER-beta) signaling pathway (AID 1259377; active = well fitted activation curve with a large enough effect in the signal ratio in the repeat runs, not every such curve was filed as active; the % refers to the signal ratio). In outline: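 HEK293T ER-beta-UAS-bla; 2% charcoal-stripped FBS; cells pre-incubated 6 hr, compound 16 hr, 37C/5% CO2; LiveBLAzer B/G FRET substrate 2 h RT; fluorescence intensity read.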
Chain of Estrogen receptor beta (Homo sapiens) (Q92731 whole entry, looked up): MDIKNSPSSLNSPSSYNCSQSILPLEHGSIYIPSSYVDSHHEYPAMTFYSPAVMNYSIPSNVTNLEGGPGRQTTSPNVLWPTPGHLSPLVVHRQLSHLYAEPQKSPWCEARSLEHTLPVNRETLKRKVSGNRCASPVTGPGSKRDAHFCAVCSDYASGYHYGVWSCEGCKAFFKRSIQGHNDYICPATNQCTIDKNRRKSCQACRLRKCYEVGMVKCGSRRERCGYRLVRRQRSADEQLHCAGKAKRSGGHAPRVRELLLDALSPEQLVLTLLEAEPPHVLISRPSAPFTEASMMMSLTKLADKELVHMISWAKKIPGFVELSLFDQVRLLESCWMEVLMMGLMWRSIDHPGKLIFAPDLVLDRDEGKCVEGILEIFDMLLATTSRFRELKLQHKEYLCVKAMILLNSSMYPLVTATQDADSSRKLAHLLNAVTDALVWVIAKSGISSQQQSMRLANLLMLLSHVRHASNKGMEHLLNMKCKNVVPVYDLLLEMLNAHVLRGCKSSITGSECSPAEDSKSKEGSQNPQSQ

Experiment [8] has the same target. The experiment in a line: qHTS assay to identify small molecule antagonists of the estrogen receptor beta (ER-beta) signaling pathway (AID 1259378; active = well fitted inhibition curve with a large enough effect in the signal ratio in the repeat runs, not every such curve was filed as active; the % refers to the signal ratio; also: potency is read from the fitted curve at half-maximal effect). The gist of the method: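 Antagonist mode: compounds added to beta-lactamase reporter HEK293T ER-beta-UAS cells stimulated with E2 (1nM final), 16 hr at 37C. LiveBLAzer B/G FRET substrate, 2 hours room temperature, fluorescence read-out.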

Experiment [9] in a line: qHTS assay to identify small molecule agonists of the androgen receptor (AR) signaling pathway in the presence of an antagonist - cell viability counter screen (AID 1259379). Also: nearly all actives have a fitted effect of over 25% in size. Also: potency is read from the fitted curve at half-maximal effect. The gist of the method: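 MDA-kb2 cells (MMTV-luciferase, AR/GR), 3,000/well, 5 h attachment, then 3.0 µM nilutamide (final) and compounds at 15 concentrations. Viability by CellTiter-Fluor fluorescence after 16 h at 37 °C, 0% CO2, in the reporter wells.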

Experiment [10] in a line: qHTS assay to identify small molecule agonists of the estrogen receptor beta (ER-beta) signaling pathway - cell viability counter screen (AID 1259380). Also: nearly all actives have a fitted effect of over 30% in size. Also: potency is read from the fitted curve at half-maximal effect. In outline: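 ER-beta-UAS-bla HEK293T cells in medium with 2% charcoal-stripped FBS, pre-incubated 6 hr, then treated 16 hr at 37C. Cytotoxicity read in the same wells by CellTiter-Glo luminescence after 30 min at room temperature.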

The nature of experiment [11]: qHTS assay to identify small molecule antagonists of the estrogen receptor beta (ER-beta) signaling pathway - cell viability counter screen (AID 1259382). Also: nearly all actives have a fitted effect of over 55% in size. Also: potency is read from the fitted curve at half-maximal effect. The gist of the method: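 ER-beta-UAS-bla HEK293T cells in 2% charcoal-stripped FBS medium, treated with compound plus 1 nM 17-beta-estradiol for 16 h at 37C. Viability read by CellTiter-Glo luminescence after 30 min at room temperature in the same wells.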

Experiment [12] in a line: qHTS assay to identify small molecule agonists of the sonic hedgehog signaling (Shh) pathway - cell viability counter screen (AID 1259366). Also: nearly all actives have a fitted effect of over 50% in size. Also: potency is read from the fitted curve at half-maximal effect. In outline: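 Cytotoxicity counter screen run in the same wells as the Shh reporter assay. NIH/3T3 cells carrying a Gli1 response element–driven luciferase were treated with DMSO-dissolved compounds for 24hr, and live-cell protease activity was measured with CellTiter-Fluor.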

A short description of experiment [13]: qHTS assay to identify small molecule antagonists of the sonic hedgehog signaling (Shh) pathway - cell viability counter screen (AID 1259367). Also: nearly all actives have a fitted effect of over 55% in size. Also: potency is read from the fitted curve at half-maximal effect. The gist of the method: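 Using CellTiter-Fluor, viability of Gli1-Luc reporter 3T3 cells is read by fluorescence in the wells used for the Shh luciferase assay. Treatment lasts 23 hr with conditioned medium, then reagent 1 hr at 37C.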

The target of experiment [14] is Androgen receptor (Homo sapiens) (UniProt P10275). Put plainly: qHTS assay to identify small molecule antagonists of the androgen receptor (AR) signaling pathway using the MDA cell line in the presence of 0.5 nM R1881 (AID 1259243). Also: nearly all actives have a fitted effect of over 50% in size. Also: potency is read from the fitted curve at half-maximal effect. In outline: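 MDA-kb2 cells (MMTV-luciferase, responsive to AR and GR) at 3,000/well, rested 5 h at 37C, 0% CO2, then given compounds plus 0.5 nM R1881 (final) for 16 hr. Luciferase read with ONE-Glo after 30 min at room temperature.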
Chain of Androgen receptor (Homo sapiens) (P10275 whole entry, looked up): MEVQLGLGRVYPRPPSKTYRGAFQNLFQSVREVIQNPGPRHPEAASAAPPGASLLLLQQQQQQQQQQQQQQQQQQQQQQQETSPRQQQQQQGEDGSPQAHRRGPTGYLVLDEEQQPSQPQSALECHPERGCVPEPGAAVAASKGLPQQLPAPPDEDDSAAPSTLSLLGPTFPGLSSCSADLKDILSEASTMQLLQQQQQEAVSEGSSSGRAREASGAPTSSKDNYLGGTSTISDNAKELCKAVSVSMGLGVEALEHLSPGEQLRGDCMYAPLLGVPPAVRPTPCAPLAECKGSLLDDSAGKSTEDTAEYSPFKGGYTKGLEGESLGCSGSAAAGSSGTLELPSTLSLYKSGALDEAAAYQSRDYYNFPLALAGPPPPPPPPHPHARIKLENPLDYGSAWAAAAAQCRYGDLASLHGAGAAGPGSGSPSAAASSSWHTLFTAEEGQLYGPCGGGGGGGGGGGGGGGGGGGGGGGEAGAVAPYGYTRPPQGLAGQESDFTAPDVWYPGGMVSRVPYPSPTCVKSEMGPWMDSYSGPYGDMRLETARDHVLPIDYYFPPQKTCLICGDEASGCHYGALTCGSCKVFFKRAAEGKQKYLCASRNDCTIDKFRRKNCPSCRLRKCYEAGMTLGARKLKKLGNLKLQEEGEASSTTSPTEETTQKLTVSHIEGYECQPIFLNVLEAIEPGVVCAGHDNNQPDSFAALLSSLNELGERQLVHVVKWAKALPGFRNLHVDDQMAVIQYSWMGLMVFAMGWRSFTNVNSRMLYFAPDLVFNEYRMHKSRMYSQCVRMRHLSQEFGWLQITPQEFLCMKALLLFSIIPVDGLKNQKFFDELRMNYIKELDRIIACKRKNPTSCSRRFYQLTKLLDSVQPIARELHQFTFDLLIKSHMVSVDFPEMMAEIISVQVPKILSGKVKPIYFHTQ

Experiment [15] has as its target Estrogen receptor (Homo sapiens) (UniProt P03372). The experiment in a line: qHTS assay to identify small molecule antagonists of the estrogen receptor alpha (ER-alpha) signaling pathway using the BG1 cell line in the presence of 0.1 nM 17-beta-estradiol (AID 1259244). Also: nearly all actives have a fitted effect of over 50% in size. Also: potency is read from the fitted curve at half-maximal effect. In outline:
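VM7Luc4E2 cells (endogenous full-length ER-alpha, 4×ERE-luciferase), kept 5 days in phenol red-free, charcoal-stripped FBS medium; 4,000 cells/well. Compounds added with 0.1 nM (final) 17beta-estradiol, 22 hr at 37C; luminescence read with ONE-Glo after 30 min.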

Experiment [16] addresses Androgen receptor (Homo sapiens) (UniProt P10275). The experiment in a line: qHTS assay to identify small molecule agonists of the androgen receptor (AR) signaling pathway in the presence of an antagonist (AID 1259381; calls by dose curve; also: nearly all actives have a fitted effect of over 15% in size). The gist of the method:
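MDA-kb2 cells carrying MMTV-luciferase (AR/GR responsive), 3,000 cells/well, co-treated with 3.0 uM nilutamide final. Compounds at 15 concentrations, 16 hr at 37C without CO2. Luciferase luminescence read after 30 min with ONE-Glo.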

Experiment [17] concerns the target Estrogen receptor (Homo sapiens) (UniProt P03372). Put plainly: qHTS assay to identify small molecule agonists of the estrogen receptor alpha (ER-alpha) signaling pathway in the presence of an antagonist (AID 1259383; calls by dose curve; also: top concentration of the series differs between compounds; nearly all actives have a fitted effect of over 15% in size). The gist of the method:
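VM7Luc4E2 cells express endogenous full-length ER-alpha with an ERE-luciferase reporter and were hormone-deprived for 5 days. Compounds at 15 concentrations were added with 10.0nM ICI-182,780 for 22hr at 37C. Luminescence was read with ONE-Glo.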

A short description of experiment [18]: qHTS assay to identify small molecule agonists or antagonists of the thyroid stimulating hormone receptor (TSHR) signaling pathway - wild type cell line counter screen (AID 1259384; calls by dose curve). In outline:
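Counter screen in untransfected Hek293: compounds (15-point titration, triplicate) plus phosphodiesterase inhibitor Ro20-1724 added after 18 h plating; 30 min RT. Intracellular cAMP via competitive d2/cryptate immunoassay, 1 h incubation.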

For experiment [19], the target named is Thyrotropin receptor (Homo sapiens) (UniProt P16473). The experiment in a line: qHTS assay to identify small molecule antagonists of the thyroid stimulating hormone receptor (TSHR) signaling pathway (AID 1259385; calls by dose curve; also: nearly all actives have a fitted effect of over 20% in size). In outline:
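Antagonist mode: compound-treated TSHR-expressing HEK293 cells were stimulated with 1.5 ng/mL TSH (final) in presence of Ro20-1724 for 30 min at RT. HTRF cAMP detection after 1 h; each compound tested at 15 concentrations, triplicate.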

SMILES strings stand for the structures. “And” between values parts separate entries of the source, which are not always exact repeats. Equal values may be shown once. Inconclusive results are not listed. Where a structure was tested more than once in an assay, its records may differ in their call. The source made the active and inactive calls. Unless noted, calls follow the shape of the dose curve; as a rule, active = well fitted curve in the direction sought with a large enough effect in the repeat runs; inconclusive = weak or mixed curves; inactive = no such curve, though single readings can be large; an effect the other way counts as inactive or inconclusive.

Chain of Thyrotropin receptor (Homo sapiens) (P16473 whole entry, looked up): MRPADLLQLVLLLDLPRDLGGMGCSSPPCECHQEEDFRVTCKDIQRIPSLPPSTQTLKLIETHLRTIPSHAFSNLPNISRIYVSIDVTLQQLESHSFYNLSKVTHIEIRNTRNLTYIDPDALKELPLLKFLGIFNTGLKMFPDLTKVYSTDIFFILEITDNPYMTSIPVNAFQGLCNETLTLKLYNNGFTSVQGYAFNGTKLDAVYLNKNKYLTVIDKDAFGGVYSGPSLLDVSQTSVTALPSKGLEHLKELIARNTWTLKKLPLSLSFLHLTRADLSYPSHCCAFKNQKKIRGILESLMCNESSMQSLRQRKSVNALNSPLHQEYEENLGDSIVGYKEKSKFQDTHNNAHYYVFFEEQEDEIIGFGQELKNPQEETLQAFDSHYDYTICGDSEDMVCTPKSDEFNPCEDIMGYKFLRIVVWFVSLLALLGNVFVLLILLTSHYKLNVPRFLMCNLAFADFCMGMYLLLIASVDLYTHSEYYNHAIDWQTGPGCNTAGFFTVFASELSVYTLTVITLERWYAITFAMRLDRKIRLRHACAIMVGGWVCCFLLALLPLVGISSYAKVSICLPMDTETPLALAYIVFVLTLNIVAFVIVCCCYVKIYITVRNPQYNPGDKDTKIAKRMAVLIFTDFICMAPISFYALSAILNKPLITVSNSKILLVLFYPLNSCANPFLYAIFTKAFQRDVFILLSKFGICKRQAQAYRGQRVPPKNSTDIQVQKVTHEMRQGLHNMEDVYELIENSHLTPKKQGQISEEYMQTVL
Chain of Estrogen receptor (Homo sapiens) (P03372 whole entry, looked up): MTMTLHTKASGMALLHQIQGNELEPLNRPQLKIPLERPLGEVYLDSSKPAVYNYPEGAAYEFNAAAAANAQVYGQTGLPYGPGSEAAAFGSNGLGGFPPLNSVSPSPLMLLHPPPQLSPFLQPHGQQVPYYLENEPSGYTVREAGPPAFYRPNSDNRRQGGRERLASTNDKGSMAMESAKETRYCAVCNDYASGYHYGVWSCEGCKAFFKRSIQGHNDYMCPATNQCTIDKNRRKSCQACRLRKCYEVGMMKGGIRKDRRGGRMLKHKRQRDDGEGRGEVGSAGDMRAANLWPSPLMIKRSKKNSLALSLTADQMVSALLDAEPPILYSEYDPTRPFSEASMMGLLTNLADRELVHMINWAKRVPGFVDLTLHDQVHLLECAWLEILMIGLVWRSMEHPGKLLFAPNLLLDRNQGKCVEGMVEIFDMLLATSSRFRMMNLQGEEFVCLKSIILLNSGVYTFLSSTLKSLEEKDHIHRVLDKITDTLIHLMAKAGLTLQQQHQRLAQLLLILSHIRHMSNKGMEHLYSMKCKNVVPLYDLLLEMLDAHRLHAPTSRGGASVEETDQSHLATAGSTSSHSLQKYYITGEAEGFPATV

For the compound `CN(C)CCc1c[nH]c2cccc(O)c12`, the Potency entry in experiment [1], in experiment [2], in experiment [3], in experiment [4], in experiment [5] and in [7] was “inactive” in each case. In addition, the Potency result in experiment [8], in [9], in experiment [10] and in [11] was “inactive” in each case. The Potency in experiment [6] was 53.9 µM (active).
Take `COc1ccc(N)cc1N`: the Potency result in experiment [3], in experiment [5] and in experiment [9] was “inactive” in each case. Also, the Potency in experiment [4] was 15.8 µM (active); in experiment [12] it was 9.99 µM (active) and 29.4 µM (active); in [13] it was 15.8 µM (active) and 33 µM (active); in [6], 3.55 µM (active) and 8.29 µM (active); in [10], 7.08 µM (active) and 13.1 µM (active); in experiment [11] it was 22.4 µM (active).
With `Oc1cc(Cl)c(Cl)c(Cl)c1`, the Potency in experiment [14] is 46.1 µM (active); in experiment [15] it was 41 µM (active); in experiment [6], 13 µM (active); in experiment [8], 14.6 µM (active); in experiment [10] it was 25.9 µM (active). In addition, the Potency result in experiment [3], in experiment [4], in experiment [12], in experiment [5], in experiment [7] and in experiment [16] was “inactive” each time. Moreover, the Potency entry in [17] and in [19] was “inactive” in each case. In addition, the compound was classed as inactive in experiment [18].
Regarding `Cc1cc(SCc2sc(-c3ccc(C(F)(F)F)c(F)c3)nc2C)ccc1OCC(=O)O`, the Potency result in experiment [15], in experiment [4], in [5], in experiment [9] and in [17] was “inactive” in each case. For the same compound, the Potency in [12] was 43.3 µM (active); in [13], 30.6 µM (active); in [10] it was 15.4 µM (active); in [11], 13.7 µM (active).
For the compound `NC(=O)c1ccc(N)nc1`, the Potency entry in experiment [1], in [3], in [4], in experiment [12], in experiment [13] and in experiment [5] was “inactive” each time. The Potency entry in [8], in [9], in experiment [16] and in experiment [17] was “inactive” in each case. The Potency in experiment [10] is 48.6 µM (active).
For `CCCCCCCCCCCCCCCC[N+](C)(C)C`, the Potency result in experiment [2], in experiment [3], in experiment [4], in [5] and in experiment [19] was “inactive” throughout. Moreover, the Potency in experiment [12] was 54.5 µM (active) and inactive; in [13] it was 61.1 µM (active) and inactive; in [6], 3.72 µM (active) and 969 nM (active) and 298 nM (active); in experiment [9] it was 29.5 µM (active) and 48.6 µM (active) and 26.6 µM (active); in [10], 9.34 µM (active) and 24.3 µM (active) and 11.9 µM (active); in experiment [11], 23.5 µM (active) and 54.5 µM (active) and 23.7 µM (active). In addition, the compound was classed as inactive in experiment [18].
With `CCOc1cc(C(C)(C)C)ccc1C1COC(c2c(F)cccc2F)=N1` (stereo not given), the Potency entry in experiment [1], in experiment [3], in experiment [4], in experiment [12], in experiment [13] and in experiment [5] was “inactive” each time. The Potency entry in experiment [9], in experiment [16] and in experiment [17] was “inactive” throughout. The Potency was 2.95 µM (active) in [6], 18.6 µM (active) in [10] and 29.5 µM (active) in experiment [11].
Consider `C=CCC1=C(C)C(OC(=O)C2C(C=C(C)C)C2(C)C)CC1=O` (stereo not given), for which the Potency result in experiment [3], in experiment [12], in experiment [13], in experiment [5], in [11] and in experiment [17] was “inactive” throughout. The results for the Potency in experiment [6] and in experiment [9] were 16.3 µM (active) and 61.1 µM (active), respectively. Moreover, the compound was classed as inactive in experiment [18].
With `O=C(O)c1cc[c]([Hg][Cl])cc1`, the Potency entry in [15], in experiment [4], in [5], in experiment [9], in experiment [17] and in [19] was “inactive” each time. Further, the Potency in [3] is 30.6 µM (active); in [12] it was 27.3 µM (active); in experiment [13], 43.3 µM (active). Moreover, the outcome in experiment [18] was inactive.
In the case of `O=C(CCCN1CCC2(CC1)C(=O)NCN2c1ccccc1)c1ccc(F)cc1`, the Potency in [15] is 8.41 µM (active); in [6], 2.11 µM (active); in experiment [10], 13.3 µM (active). In addition, the Potency entry in [3], in experiment [12], in [13], in experiment [5], in experiment [7] and in experiment [9] was “inactive” throughout. In addition, the Potency result in experiment [11], in experiment [17] and in [19] was “inactive” in each case. Also, in [18], the outcome was inactive.
For the compound `O=[N+]([O-])c1cc(Cl)ccc1Cl`, the Potency entry in experiment [14], in experiment [15], in [3], in [4], in experiment [12] and in experiment [13] was “inactive” each time. The Potency result in [5], in [6], in [7], in [8], in experiment [9] and in experiment [10] was “inactive” in each case. For the same compound, the Potency result in experiment [16], in experiment [11], in [17] and in experiment [19] was “inactive” each time. In [18], the call was inactive.
For the compound `CN(C)S(=O)(=O)N(SC(F)(Cl)Cl)c1ccccc1`, the Potency entry in [3] and in experiment [5] was “inactive” throughout. Further, the Potency in [12] is 6.11 µM (active); in [13], 12.2 µM (active); in experiment [9] it was 30.6 µM (active); in experiment [10], 38.6 µM (active); in experiment [11], 54.5 µM (active). In experiment [18], the call was inactive.

(Values after PubChem BioAssay (Tox21).)
